Shown are actives, neighbours in structure and some others; about 17% of the full set was active somewhere.
DT40 TDP1 CPT = DT40-hTDP1 cell growth loss with CPT; 420,000 tested, 12% active; Potency, µM (series often up to 46.2 µM), usual class: inhibitors; chicken DT40 Tdp1-/-;hTDP1 cells + 20 nM CPT, ATP luminescence, 48 h; further: nearly all actives have a fitted effect of over 55% in size
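Chicken DT40 Tdp1-/- cells stably complemented with human TDP1 were seeded at 400 cells/well in medium containing 20 nM camptothecin, exposed to pin-transferred compounds, and grown at 37 °C for at least 48 hr. Viability was read as ATP luminescence.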
TGFb SMAD3 inh = blocks TGF-b signaling; HepG2 CAGA-GFP TGF-b/SMAD3 reporter, GFP fluorescence, 18 h; TGF-beta stimulated, 500 pg/mL final; Potency, µM (highest dose often 46.1 µM), usual class: inhibitors; 410,000 tested, 1.2% active; AID 588855; further: nearly all actives have a fitted effect of over 65% in size
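Cell-based qHTS in HEPG2 carrying a CAGA-GFP Smad reporter; compounds added before 500 pg/mL final TGF-beta, 18 h incubation at 37 degrees C, GFP fluorescence quantified per cell by imaging cytometry.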
HepG2 viability = counter-screen for TGF-b inhibitors: cytotoxicity in HepG2 cells; 410,000 tested, 0.76% active; HepG2 CAGA-GFP viability, ATP luminescence, 18 h; Potency, µM (series often up to 46.1 µM), usual class: cytotoxic; AID 588856
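HepG2 CAGA-GFP cells (1000/well, DMEM with 1% FBS) received compound, then TGF-beta at 500 pg/mL final, and were incubated 18 hours at 37 degrees C. Viability was read by CellTiter-Glo luminescence. Media-only wells were set as complete cell-killing and DMSO as no toxicity.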
ATXN2 expr inh = reduces ATXN2 reporter expression in HEK-293 cells; HEK-293 ATXN2-luciferase reporter, luminescence, 24 h; 360,000 tested, 0.72% active; Potency, µM (top dose mostly 57 µM), actives largely listed as inhibitors; further: nearly all actives have a fitted effect of over 55% in size
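qHTS (up to 57 uM final) was run with 24 h compound exposure of reporter cells at 37 °C. Each well was multiplexed: SteadyGlo luminescence measured ATXN2-luciferase expression after a fluorogenic Gly-Phe-AFC viability readout (25 uM final).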
TDP1 cell noCPT = qHTS for Inhibitors of human tyrosyl-DNA phosphodiesterase 1 (TDP1): qHTS in cells in absence of CPT. DT40 Tdp1-/- hTDP1 cells, no CPT, ATP luminescence, 48 h. Potency, µM (top dose mostly 46.2 µM), usual class: inhibitors. 420,000 tested, 15% active; further: nearly all actives have a fitted effect of over 55% in size
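Cells were dispensed at 400 per well, compounds added by pin tool, plates incubated ≥48 hr at 37 °C, then CellTiter-Glo added for 30 min at room temperature before luminescence reading. Line: DT40 Tdp1-/- complemented with hTDP1; camptothecin omitted.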
S2 tox = reduces viability in counter-screen for ATXN expression inhibitors; S2 cells (HEK-293 line with an ATXN2-luciferase reporter) viability, CellTiter-Fluor protease fluorescence, 24 h; AID 651635; 400,000 tested, 0.49% active; Potency, µM (highest dose often 56.7 µM), usual class: cytotoxic; further: nearly all actives have a fitted effect of over 40% in size
Large screens that a line does not name were inactive. The call rests on the fitted dose curve; in most records, active means well fitted curve in the direction sought with a large enough effect; inconclusive means small, poorly fitted or top-dose-only effect, or another doubt; inactive means no such curve, though single readings can be large; an effect the other way counts as inactive or inconclusive.

C[C@H](NC(=O)c1ncn2c1C(=O)N(C)CC2)C(=O)OC(C)(C)C	none
O=S(=O)(c1cccs1)N1CCN(CC(O)COc2cccc(Br)c2)CC1 (stereo unspecified)	DT40 TDP1 CPT 20.6µM, TDP1 cell noCPT inconclusive
COc1ccc(NC(=O)N2CCCC(C(=O)NCCc3ccccc3)C2)cc1 (stereo unspecified)	DT40 TDP1 CPT inconclusive, TDP1 cell noCPT inconclusive
COc1ccc(C(=O)NC(c2ccc(Cl)cc2)c2cc(Cl)c3cccnc3c2O)cc1 (stereo unspecified)	DT40 TDP1 CPT 3.7µM, TGFb SMAD3 inh inconclusive, TDP1 cell noCPT 4.1µM
O=C(Nc1ccccc1C(F)(F)F)N1CCN(c2ccc3nncn3n2)CC1	none
Cc1cc(NC(=O)c2cccnc2)ccc1NC(=O)c1cc2ccccc2o1	DT40 TDP1 CPT 13µM, TGFb SMAD3 inh inconclusive, TDP1 cell noCPT 10µM (no result: ATXN2 expr inh)
CN(C(=O)c1cccc(NC(=O)Cc2cccc(NC(=O)C3CCCN(C(=O)C4CCC4)C3)c2)c1)C1CCC1 (stereo unspecified)	DT40 TDP1 CPT inconclusive, TGFb SMAD3 inh inconclusive, TDP1 cell noCPT 23µM
Cc1cc2ncn(-c3ncnc4sc(C)c(C)c34)c2cc1C	TDP1 cell noCPT inconclusive, S2 tox inconclusive
O=C(CC(C(=O)O)c1c(F)cccc1Cl)c1ccc(Cl)cc1 (stereo unspecified)	none
CC(=O)C(C(C)=O)C(NC(=O)c1cccnc1)(C(F)(F)F)C(F)(F)F	DT40 TDP1 CPT 7.3µM, TGFb SMAD3 inh inconclusive, TDP1 cell noCPT 12µM
CCOC(=O)/C(C#N)=C\c1ccc(N2CCN(C/C=C/c3ccccc3)CC2)cc1	DT40 TDP1 CPT inconclusive, TDP1 cell noCPT 21µM
COc1cc(CNC(=O)c2cc(-c3ccc(F)cc3OC)n[nH]2)cc(OC)c1	none
COC(=O)C1=C(C)NC(=O)C1(NC(=O)c1cc(OC)c(OC)c(OC)c1)C(F)(F)F (stereo unspecified)	none
CC(C)c1[nH]nc2c1C(c1ccco1)C(C#N)=C(N)O2 (stereo unspecified)	TDP1 cell noCPT inconclusive (no result: ATXN2 expr inh)
Cn1c(C(=O)NC2CCCCC2)cc2c(=O)n(C)c3ccccc3c21	DT40 TDP1 CPT inconclusive, TDP1 cell noCPT 16µM
CCCCn1c(N)c(N(CCC(C)C)C(=O)c2sc3nc4n(c(=O)c3c2C)CCC4)c(=O)[nH]c1=O	none
COCCN(C(=O)COC(=O)C1(c2ccccc2)CC1)c1c(N)n(CC(C)C)c(=O)[nH]c1=O	none
O=C(NCC1CCCN(C(=O)c2cscn2)C1)c1ccccc1Cl (stereo unspecified)	none
COc1cc(/C=N/NC(=O)c2ccc(CSc3nc4ccccc4[nH]3)cc2)cc(OC)c1OC	DT40 TDP1 CPT 18µM, TDP1 cell noCPT 13µM
Cc1ccc(N2CCN(C(=O)c3cn(C)c4ccc(S(=O)(=O)N(C)C5CCCCC5)cc4c3=O)CC2C)cc1 (stereo unspecified)	none
COc1ccc(CNC(=O)COC(=O)CC2CC3CCC2C3)cc1OC (stereo unspecified)	TGFb SMAD3 inh inconclusive, TDP1 cell noCPT inconclusive
C=CCn1c(-c2ccccc2)nc(=S)c2c1CCCC2	DT40 TDP1 CPT inconclusive, TDP1 cell noCPT 23µM
Cc1ccc(S[C@@H](CCN2CC[C@H](NC(=O)OCc3ccccc3)CCC2=O)c2ccccc2)cc1	DT40 TDP1 CPT 23µM, TGFb SMAD3 inh 10µM, TDP1 cell noCPT 11µM, S2 tox inconclusive
O=S1(=O)N=C(Nc2ccc(O)c(CN3CCCCC3)c2)c2ccccc21	S2 tox inconclusive
c1nc2nc(Nc3ccc(N4CCOCC4)cc3)nc(NC3CCCCC3)c2[nH]1	ATXN2 expr inh 24µM (no result: DT40 TDP1 CPT, TGFb SMAD3 inh, HepG2 viability, TDP1 cell noCPT, S2 tox)

High-throughput results deposited in PubChem by National Center for Advancing Translational Sciences (NCATS).
